According to PubChem BioAssay (NCATS):
Records with an inconclusive call do not appear. A call without a number means that no potency is given here. Active and inactive are the calls of the source. Unless noted, the call rests on the fitted dose curve; in most records, active means well fitted inhibition curve with a large enough effect; inconclusive means small, poorly fitted or top-dose-only effect; inactive means flat fitted curve, though single readings scatter.

Columns and labels:
[1] = molecular target: Glutathione peroxidase 1 (Homo sapiens) (UniProt P07203); assay: Primary qHTS Assay for Inhibitors of Recombinant Selenoprotein Glutathione Peroxidase 1 (GPX1) (AID 1845191); details: recombinant GPX1, GR-coupled NADPH fluorescence, 15 min; series mostly up to 48.8 µM; further: nearly all actives have a fitted effect of over 65% in size
Sequence of Glutathione peroxidase 1 (Homo sapiens) (P07203 whole entry, looked up): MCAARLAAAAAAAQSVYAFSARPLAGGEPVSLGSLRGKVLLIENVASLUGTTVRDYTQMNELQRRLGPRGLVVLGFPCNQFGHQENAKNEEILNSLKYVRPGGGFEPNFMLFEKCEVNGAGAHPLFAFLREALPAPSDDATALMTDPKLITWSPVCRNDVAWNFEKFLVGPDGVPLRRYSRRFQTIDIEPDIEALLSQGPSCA
Summary of the method: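 GPX1 10 nM, GR 100 nM, GSH 1 mM, NADPH 0.5 mM, CHP 0.5 mM (final). 30-min cpd preincubation, RT. Ex340/Em450 read t=0, t=15 min.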

[2] = molecular target: Phospholipid hydroperoxide glutathione peroxidase GPX4 (Homo sapiens) (UniProt P36969); assay: Primary qHTS Assay for Inhibitors of Recombinant Selenoprotein Glutathione Peroxidase 4 (GPX4) (AID 1845192); details: recombinant GPX4, GR-coupled NADPH fluorescence, 15 min; series mostly up to 50 µM; further: nearly all actives have a fitted effect of over 65% in size
Sequence of Phospholipid hydroperoxide glutathione peroxidase GPX4 (Homo sapiens) (P36969 whole entry, looked up): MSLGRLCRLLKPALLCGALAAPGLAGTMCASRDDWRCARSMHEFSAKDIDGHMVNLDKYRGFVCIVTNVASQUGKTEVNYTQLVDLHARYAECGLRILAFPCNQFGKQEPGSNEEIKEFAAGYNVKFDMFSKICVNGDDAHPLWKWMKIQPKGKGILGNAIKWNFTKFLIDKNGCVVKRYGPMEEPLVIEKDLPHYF
Summary of the method: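 qHTS, GR-coupled: GPX4 200 nM + cpd 30 min RT → GSH 1 mM, NADPH 0.5 mM, GR 100 nM → CHP 0.5 mM start; fluor 340/450 at t0 and t15 min; no-enzyme wells as control.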

[3] = qHTS drug screen for cell cycle checkpoint inhibitors in PARPi-resistant BRCA-mutant ovarian cancer cell lines. (AID 1963452; calls by dose curve); details: PEO1/OlaR viability, CellTiter-Glo luminescence, 96 h, stronger effect = lower value
Summary of the method: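 PEO1, PEO4 and PEO1/OlaR ovarian cancer cells, 600 per well, exposed 96 h at 37C to a dilution series. Viability read by CellTiter-Glo luminescence, normalized to DMSO and empty wells; activity summarized as Z-AUC.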

[4] = measured here: PEO1 parental Z-AUC

| Compound | Potency [1] | Potency [2] | Z-AUC [3] | Z-AUC [3, 4] | Z-AUC ([3]; measured here: PEO4 Z-AUC) |
| --- | --- | --- | --- | --- | --- |
| CCN[C@H]1CN(CCCOC)S(=O)(=O)c2sc(S(N)(=O)=O)cc21 | inactive | inactive |  |  |  |
| Cc1onc(-c2ccccc2)c1-c1ccc(S(N)(=O)=O)cc1 | inactive | inactive | -1 (inactive) | -0.334 | 0.0747 |
| CC(C)C[C@@H](N)C(=O)O | inactive | inactive |  |  |  |
| O=C(NCC(O)CO)c1c(I)c(C(=O)NCC(O)CO)c(I)c(N(CCO)C(=O)CO)c1I (stereo not given) | inactive | inactive |  |  |  |
| O=C(O)COC(=O)Cc1ccccc1Nc1c(Cl)cccc1Cl | inactive | inactive |  |  |  |
| C[C@@H]1O[C@@H](OC[C@H]2O[C@@H](Oc3c(-c4ccc(O)c(O)c4)oc4cc(O)cc(O)c4c3=O)[C@H](O)[C@@H](O)[C@@H]2O)[C@H](O)[C@H](O)[C@H]1O | inactive | inactive |  |  |  |
| CC(CN(C)C)C(C)(O)Cc1ccc(Cl)cc1 (stereo not given) | inactive | inactive |  |  |  |
| O=C(O)/C=C/c1ccc(Cn2ccnc2)cc1 | inactive | inactive | 1.62 (inactive) | 1.73 | 2.28 |
| COc1ccccc1Oc1c(NS(=O)(=O)c2ccc(C(C)(C)C)cc2)nc(-c2ncccn2)nc1OCCO | inactive | inactive |  |  |  |
| O=C(O)CCC(=O)O | inactive | inactive |  |  |  |
| CCOC(=O)[C@H](CCc1ccccc1)N[C@@H](C)C(=O)N1CCC[C@H]1C(=O)O | inactive | inactive | 0.643 (inactive) | 0.764 | 0.867 |
| COC(=O)c1cccnc1 | inactive | inactive |  |  |  |
| CC(=O)OC[C@H]1O[C@@](COC(C)=O)(O[C@H]2O[C@H](COC(C)=O)[C@@H](OC(C)=O)[C@H](OC(C)=O)[C@H]2OC(C)=O)[C@@H](OC(C)=O)[C@@H]1OC(C)=O | inactive | inactive |  |  |  |
